Compound activity deposited in PubChem by several laboratories.
Sampled rows, rich in hits. Any-hit rate of the full collection: about 4.8%.
STAT1 act = STAT1 signaling activators, primary screen, cell-based, HTS, luciferase reporter; NIH 3T3 STAT1-luciferase reporter, IFN-gamma, luminescence; 100% = IFN-gamma alone, no compound; activation (% of control), % at 5.5 µM; 2.6% of 200,000 active;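 active = activation above the screen-wide mean activation plus 3 SD, cut at about 130% in these data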;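 note: raw ratio to IFN-gamma control signal so 100% means no change and 0% no light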
APP 5UTR inh = inhibitors of APP translation via 5'UTR reporter, primary screen, APP 5'UTR luciferase, SH-SY5Y cells. 0.82% of 190,000 active. AID 1285, 2008. inhibition, % at 2 µM. SH-SY5Y APP 5'UTR-luciferase reporter, luminescence;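 active = inhibition above a set limit, derived from the sample mean plus 3 SD, cut at about 45% in these data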
Hsp70 act = Hsp70 transcriptional activators, primary screen, cell-based, HeLa, Hsp70 promoter luciferase, luminescence, 10 µM. HeLa Hsp70 promoter luciferase reporter; scaled: vehicle 0, proteasome-inhibitor control 100%. activation, % at 10 µM. 0.04% of 200,000 active;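 active = activation above the mean across all tested compounds plus 3 SD, cutoff set per campaign, cut at about 5.5% in these data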;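 note: 100% = MG132 at 30 µM as the positive control and 0% = DMSO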
APP 5'UTR act = activators of APP 5'UTR luciferase reporter, primary screen, SH-SY5Y cells | SH-SY5Y APP 5'UTR luciferase reporter, luminescence; zero percent = DMSO vehicle wells | activation, % at 2 µM | 1% of 190,000 active;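 active = activation above a set limit, based on mean plus 3 SD of controls, cut at about 140% in these data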
Wee1 stabilizer = Wee1 degradation inhibitors, primary screen, cell-based, HeLa, Wee1K328M-luciferase, luminescence | Wee1-like protein kinase (Homo sapiens), P30291 | HeLa Luc-Wee1K328M stability; 100% = proteasome inhibitor MG132 effect | reporter increase, % at 5 µM | 1.2% of 220,000 active;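 active = activation above the mean of all tested compounds plus 3 SD, set per screening run, cut at about 8.8% in these data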;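 note: cells exposed to compound for 20 h before luminescence read; 0% = DMSO alone and 100% = MG132 at 30 µM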
Target sequence (P30291 whole entry K328M): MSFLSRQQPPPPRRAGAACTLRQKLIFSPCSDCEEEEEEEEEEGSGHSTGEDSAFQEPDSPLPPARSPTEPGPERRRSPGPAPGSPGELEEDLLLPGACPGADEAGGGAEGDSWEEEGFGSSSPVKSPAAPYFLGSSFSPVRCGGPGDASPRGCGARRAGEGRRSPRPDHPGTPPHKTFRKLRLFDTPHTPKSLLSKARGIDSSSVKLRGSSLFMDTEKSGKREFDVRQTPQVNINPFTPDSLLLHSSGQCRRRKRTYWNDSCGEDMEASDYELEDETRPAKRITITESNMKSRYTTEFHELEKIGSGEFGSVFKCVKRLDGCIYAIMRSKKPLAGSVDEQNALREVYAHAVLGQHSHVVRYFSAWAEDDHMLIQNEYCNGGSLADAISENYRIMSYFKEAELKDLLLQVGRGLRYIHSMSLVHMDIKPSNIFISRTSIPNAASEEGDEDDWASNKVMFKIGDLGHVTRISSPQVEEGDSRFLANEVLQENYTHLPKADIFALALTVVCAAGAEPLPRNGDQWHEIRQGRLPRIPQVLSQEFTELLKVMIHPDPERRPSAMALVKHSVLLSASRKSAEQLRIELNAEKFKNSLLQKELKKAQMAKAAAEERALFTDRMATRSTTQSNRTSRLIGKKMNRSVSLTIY
NF-kB neuron act = activators of NF-kB expression in neurons, primary screen, cell-based, HTS | human neuronal cells, NF-kB reporter expression; hits give high values | fold change at 12.5 µM | 1.6% of 190,000 active; in the data active = fold change above about 3.3
* hit, by the source's call; nt = no result given.

SMILES	STAT1 act	APP 5UTR inh	Hsp70 act	APP 5'UTR act	Wee1 stabilizer	NF-kB neuron act
C=CCNC(=O)COc1ccc(S(=O)(=O)Nc2ccc(OCC)cc2)cc1	94.8	4.8	-0.3	-4.8	2.2	0.86
COc1ccc(C(=O)OCCc2ccc(O)cc2)cc1	148.5*	-118.3	0.0	118.3	-2.5	6.7*
CCOC(=O)c1c(C)oc2c1cc(O)c1ccccc12	100.3	-171.7	0.2	171.7*	-1.7	3.31*
CC(Oc1ccc(Cl)cc1Cl)C(=O)Nc1ccc(S(=O)(=O)Nc2cnc3ccccc3n2)cc1 (centres undefined)	103.4	-7.5	-0.2	7.5	4.4	1.06
Cc1ccc(NC(=O)Nc2ccc3c(c2)OCO3)nc1	148.6*	-102.7	-0.1	102.7	8.8	3.97*
CCc1ccc(C(=O)NC2CCCCC2)s1	140.7*	-123.7	-0.1	123.7	0.5	4.65*
Cc1cc2cc(CNC(=O)NC3CCCCC3)ccc2[nH]1	110.2	-1.7	-0.3	1.7	2.0	1.01
CC(C)OC(=O)c1ccc(NC(=O)C2C3CC4OC(=O)C2C4C3)cc1 (centres undefined)	133.3*	-47.4	0.1	47.4	9.8*	1.17
Cc1ccc(NC(=O)CSc2nsc(SCC(=O)Nc3ccc(C)cc3C)c2C#N)c(C)c1	100.4	2.3	-0.3	-2.3	3.6	1.06
CCN1CCN(C(c2cccs2)C(C)NS(=O)(=O)c2ccccc2)CC1 (centres undefined)	102.3	2.7	-0.3	-2.7	11.2*	1.24
COc1cc(-c2nc(S(=O)(=O)c3ccc(Cl)cc3)c(N3CCOCC3)o2)cc(OC)c1OC	93.3	-22.5	0.1	22.5	3.1	0.94
CNc1ccc(/C=C(\C#N)c2ccccn2)cc1[N+](=O)[O-]	138.8*	-125.0	0.1	125.0	0.0	1.79
CCOC(=S)SCC(=O)Nc1nc(-c2ccccc2)cs1	97.5	4.6	-0.1	-4.6	-1.7	3.26
CCOc1cc(C(=O)Nc2cc(C)on2)cc(OCC)c1OCC	95.4	-10.0	-0.2	10.0	-3.3	0.99
COc1ccc(NC(=S)NNC(=O)CNc2ccc(Cl)cc2)cc1	112.9	4.3	-0.3	-4.3	-0.5	1.01
O=C(COC(=O)c1ccccn1)NC12CC3CC(CC(C3)C1)C2	104.2	-1.6	-0.1	1.6	2.6	1.14
COc1cc(-c2[nH]ncc2CN(C)Cc2cc(C)[nH]n2)cc(OC)c1OC	93.3	-4.5	-0.2	4.5	-1.9	1.1
CCC(=O)Nc1cccc(C(=O)OCC(=O)c2ccccc2Cl)c1	129.5*	-10.0	0.4	10.0	1.6	2.17
COc1ccc(OC)c2sc(NC(=O)c3ccc(Br)s3)nc12	101.1	-20.2	-0.1	20.2	1.1	1.18
O=C(NC(NC(=S)Nc1c(Cl)cccc1Cl)C(Cl)(Cl)Cl)OCc1ccccc1 (centres undefined)	95.2	-8.1	-0.1	8.1	2.5	1.21
Cc1ccc(-n2nc(C)c3c(C)c(CCC(=O)Nc4ccc(CN5CCCC5)cc4)c(C)nc32)cc1	nt	nt	nt	nt	-4.0	nt
COc1ccc(-c2nn3c(-c4ccccn4)nnc3s2)cc1OC	106.9	-26.0	0.0	26.0	-0.1	0.62
O=C(NC1CCCC1)C(c1ccccc1)N(C(=O)c1ccco1)C1CCCC1 (centres undefined)	95.8	-4.0	-0.3	4.0	3.7	0.75
Cc1cc(C)nc(NC(=O)CSc2ccccn2)n1	99.2	-12.4	-0.1	12.4	16.9*	1.27
Cc1ccc(C(=O)/C=C/Nc2ccccn2)cc1	23.7	-115.2	-0.7	115.2	-1.3	nt
SMILES	STAT1 act	APP 5UTR inh	Hsp70 act	APP 5'UTR act	Wee1 stabilizer	NF-kB neuron act
C#CCOCCOCCOCCNc1nc(N2CCN(C(=O)[C@H]([C@@H](C)CC)n3cc([C@@H](N)CC(C)C)nn3)CC2)nc(N2CCN(C(=O)[C@H]([C@@H](C)CC)n3cc([C@@H](N)CC(C)C)nn3)CC2)n1	104.2	-14.9	-0.1	14.9	0.2	1.06
O=C(CSc1nnc(-c2ccco2)o1)c1ccc[nH]1	130.0*	-73.2	-0.1	73.2	0.8	2.29
CCC(C(=O)NCc1ccccc1OC)n1nc(C)n2c(cc3occc32)c1=O (centres undefined)	92.6	5.7	-0.2	-5.7	-1.8	0.88
S=C(NNc1nc(Nc2ccccc2)nc(N2CCCCC2)n1)NC1CCCCC1	111.5	-11.8	-0.2	11.8	2.8	1.12
CCn1c(Cc2ccccc2)nnc1SCC(=O)c1cccc([N+](=O)[O-])c1	94.3	0.3	-0.1	-0.3	-0.7	1.34
Nc1ccc2oc(-c3cc(Br)ccc3Cl)nc2c1	96.8	46.5*	-0.6	-46.5	-1.8	0.5
CCn1c(=N)n(CC(=O)C(C)(C)C)c2ccccc21	90.5	63.9*	0.1	-63.9	-1.0	1.08
Cc1cc(NC(=O)COC(=O)c2ccc(S(=O)(=O)N3CCCc4ccccc43)cc2)no1	102.1	92.2*	-0.4	-92.2	4.3	1.56
COc1cc(-c2nnc(COC(=O)c3c4c(nc5ccccc35)CCCC4)o2)cc(OC)c1OC	84.3	0.6	-0.3	-0.6	10.0*	0.95
Cn1c(NC(=S)Nc2ccccc2)nc2ccccc21	141.5*	-160.3	-0.2	160.3*	2.0	1.12
CC(=O)NC1C(=O)Nc2c(C)cc(C)cc21 (centres undefined)	138.2*	-8.3	-0.2	8.3	0.3	1.11
COc1cccc(/C=N/Nc2cc(-n3nc(C)cc3-c3ccccc3)ncn2)c1O	101.3	70.8*	-0.5	-70.8	-1.4	1.12
CCSc1nnc(NC(=O)/C=C/c2ccc3c(c2)OCO3)s1	105.0	7.0	-0.4	-7.0	6.3	1.4
CC(C)(C)c1ccc(-c2noc(CCC(=O)NCc3ccco3)n2)cc1	95.3	68.2*	-0.2	-68.2	0.6	nt
COc1ccc(C(=O)C2CCN(C(=S)NCCc3ccc(OC)c(OC)c3)CC2)cc1	94.6	10.7	0.0	-10.7	-0.2	0.97
S=C1Cc2ccccc2N1	nt	nt	nt	nt	6.7	nt
Cc1[nH][nH]c(=O)c1C(c1c(C)[nH][nH]c1=O)c1cn(Cc2ccc(Cl)c(Cl)c2)c2ccccc12	99.5	80.8*	0.0	-80.8	3.9	1.82
O=C(C1Cc2ccccc2O1)N1CCCCC1 (centres undefined)	99.5	-4.3	-0.2	4.3	2.7	1.11
CN(C)NC(=O)C(NC(=O)c1ccccc1)C12CC3CC(CC(C3)C1)C2 (centres undefined)	97.1	-10.7	0.4	10.7	-0.7	0.87
CCn1c([N+](=O)[O-])nc2c1c(=O)[nH]c(=O)n2C	83.5	0.8	0.4	-0.8	-1.1	4.81*
Cc1ccc(C(=O)CCNc2ccccc2)o1	139.8*	3.7	-0.2	-3.7	3.0	1.12
CCC(=O)Nc1cccc(-c2nc3ccccc3o2)c1	109.1	12.8	0.0	-12.8	0.9	1.47
Cc1ccc(CSCC(=O)Nc2ccc3c(c2)OCO3)cc1	100.8	-2.3	-0.1	2.3	0.2	1.1
CC1SCC(=NOCc2c(Cl)cccc2Cl)CS1 (centres undefined)	nt	nt	nt	nt	-3.3	nt
